Tested on: K562 SF3B1 K700E vs K562 SF3B1 WT
Assay: surviving fraction ratio K562 SF3B1 K700E / K562 SF3B1 WT (each relative to DMSO); higher = less selective killing of SF3B1 K700E cells
Conditions: 5 days
Method in brief: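 Matched pairs of isogenic K562 cells, one engineered to carry a mutant allele and one wild-type, were screened in 384-well plates with an in-house 80-compound library at 250 cells per well. Compounds were added 24 h after seeding at 0.5, 1, 5, 10, 50, 100, 500 and 1,000 nM and left on the cells for 5 d of continuous culture. CellTiter-Glo gave viability, and the reported value is the ratio of mutant to wild-type surviving fraction, each normalised to DMSO.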

Row | Compound | surviving fraction ratio K562 SF3B1 K700E / K562 SF3B1 WT (0.5nM) | surviving fraction ratio K562 SF3B1 K700E / K562 SF3B1 WT (1nM) | surviving fraction ratio K562 SF3B1 K700E / K562 SF3B1 WT (5nM) | surviving fraction ratio K562 SF3B1 K700E / K562 SF3B1 WT (10nM) | surviving fraction ratio K562 SF3B1 K700E / K562 SF3B1 WT (50nM) | surviving fraction ratio K562 SF3B1 K700E / K562 SF3B1 WT (100nM) | surviving fraction ratio K562 SF3B1 K700E / K562 SF3B1 WT (500nM) | surviving fraction ratio K562 SF3B1 K700E / K562 SF3B1 WT (1000nM) | surviving fraction ratio K562 SF3B1 K700E / K562 SF3B1 WT (0.2nM) | surviving fraction ratio K562 SF3B1 K700E / K562 SF3B1 WT (0.4nM) | surviving fraction ratio K562 SF3B1 K700E / K562 SF3B1 WT (2nM) | surviving fraction ratio K562 SF3B1 K700E / K562 SF3B1 WT (4nM) | surviving fraction ratio K562 SF3B1 K700E / K562 SF3B1 WT (20nM) | surviving fraction ratio K562 SF3B1 K700E / K562 SF3B1 WT (40nM) | surviving fraction ratio K562 SF3B1 K700E / K562 SF3B1 WT (200nM) | surviving fraction ratio K562 SF3B1 K700E / K562 SF3B1 WT (400nM)
1 | CNC(=O)c1cc(Oc2ccc(NC(=O)Nc3ccc(Cl)c(C(F)(F)F)c3)cc2)ccn1 [sorafenib] | 0.8 | 0.973 | 0.87 | 0.956 | 0.915 | 1 | 0.887 | 0.973 | – | – | – | – | – | – | – | –
2 | COc1cc2nccc(Oc3ccc(NC(=O)NC4CC4)c(Cl)c3)c2cc1C(N)=O [Lenvatinib] | 0.728 | 0.787 | 0.763 | 0.755 | 0.815 | 0.834 | 0.71 | 0.674 | – | – | – | – | – | – | – | –
3 | COc1cc2nccc(Oc3ccc(NC(=O)C4(C(=O)Nc5ccc(F)cc5)CC4)cc3)c2cc1OC [Cabozantinib] | 0.718 | 0.805 | 0.831 | 0.71 | 0.733 | 0.704 | 0.503 | 0.686 | – | – | – | – | – | – | – | –
4 | CN(Cc1cnc2nc(N)nc(N)c2n1)c1ccc(C(=O)N[C@@H](CCC(=O)O)C(=O)O)cc1 [methotrexate] | 0.824 | 0.836 | 0.971 | 2.8 | 3.75 | 4.08 | 3.5 | 3.58 | – | – | – | – | – | – | – | –
5 | CCN(CC)CCNC(=O)c1c(C)[nH]c(/C=C2\C(=O)Nc3ccc(F)cc32)c1C [sunitinib] | 1.09 | 1.08 | 0.928 | 1.33 | 0.86 | 1.2 | 0.73 | 0.857 | – | – | – | – | – | – | – | –
6 | COc1cc2c(Oc3ccc(NC(=O)C4(C(=O)Nc5ccc(F)cc5)CC4)cc3F)ccnc2cc1OCCCN1CCOCC1 [Foretinib] | 0.742 | 0.75 | 0.797 | 0.729 | 0.775 | 0.561 | 1.02 | 0.913 | – | – | – | – | – | – | – | –
7 | CC[C@@H](C(=O)[C@@H](C)[C@@H](O)[C@H](C)[C@@H]1O[C@@H]([C@@H](CC)C(=O)O)CC[C@@H]1C)[C@H]1O[C@]2(C=C[C@@H](O)[C@]3(CC[C@@](C)([C@H]4CC[C@](O)(CC)[C@H](C)O4)O3)O2)[C@H](C)C[C@@H]1C [salinomycin] | 0.921 | 0.999 | 0.871 | 1.27 | 0.88 | 0.831 | 0.898 | 1.16 | – | – | – | – | – | – | – | –
8 | CN1CC[C@H](c2c(O)cc(O)c3c(=O)cc(-c4ccccc4Cl)oc23)[C@H](O)C1 [Flavopiridol] | 0.8 | 0.83 | 0.793 | 0.847 | 0.916 | 0.929 | 1.89 | 2.25 | – | – | – | – | – | – | – | –
9 | C[C@@H](Oc1cc(-c2cnn(C3CCNCC3)c2)cnc1N)c1c(Cl)ccc(F)c1Cl | 0.965 | 1.06 | 0.847 | 0.861 | 0.652 | 0.542 | 1.17 | 1.06 | – | – | – | – | – | – | – | –
10 | CC(=O)c1c(C)c2cnc(Nc3ccc(N4CCNCC4)cn3)nc2n(C2CCCC2)c1=O | 0.861 | 0.89 | 0.743 | 0.796 | 0.826 | 0.882 | 0.849 | 0.864 | – | – | – | – | – | – | – | –
11 | CC(=O)O[C@H]1C(=O)[C@@]2(C)[C@H]([C@H](OC(=O)c3ccccc3)[C@]3(O)C[C@H](OC(=O)[C@H](O)[C@@H](NC(=O)c4ccccc4)c4ccccc4)C(C)=C1C3(C)C)[C@]1(OC(C)=O)CO[C@@H]1C[C@@H]2O [paclitaxel] | 0.866 | 0.99 | 0.864 | 1.42 | 2.44 | 2.46 | 3 | 2.44 | – | – | – | – | – | – | – | –
12 | Cn1cc(C2=Nc3cc(NC(=O)C(N)C4CCCCC4)cc4c3C2=CNNC4=O)cn1 (stereo not given) | 0.884 | 0.979 | 0.826 | 0.834 | 0.992 | 0.621 | 0.815 | 1.88 | – | – | – | – | – | – | – | –
13 | COCC[n+]1c2c(n(Cc3cnccn3)c1C)C(=O)c1ccccc1C2=O | 0.819 | 0.805 | 1.33 | 1.8 | 1.14 | 0.899 | 0.84 | 0.809 | – | – | – | – | – | – | – | –
14 | C#Cc1cccc(Nc2ncnc3cc(OCCOC)c(OCCOC)cc23)c1 [erlotinib] | 0.882 | 0.743 | 0.852 | 0.843 | 0.692 | 0.788 | 0.811 | 0.712 | – | – | – | – | – | – | – | –
15 | CCCS(=O)(=O)Nc1ccc(F)c(C(=O)c2c[nH]c3ncc(Cl)cc23)c1F | 1.33 | 1.07 | 1.13 | 0.874 | 1.13 | 0.998 | 1.1 | 1.06 | – | – | – | – | – | – | – | –
16 | CCn1c(C(=O)N(C2CC2)C2CC2)cc2c3c(ncn3C)c(Nc3cc(C)n(C)n3)nc21 | 0.923 | 0.951 | 1 | 0.938 | 0.82 | 0.801 | 0.844 | 0.893 | – | – | – | – | – | – | – | –
17 | Cc1ccc(-c2cc(C(F)(F)F)nn2-c2ccc(S(N)(=O)=O)cc2)cc1 [celecoxib] | 0.751 | 0.819 | 0.804 | 0.813 | 0.673 | 0.736 | 0.79 | 0.698 | – | – | – | – | – | – | – | –
18 | C[C@]12CC[C@H](O)CC1=CC[C@@H]1[C@@H]2CC[C@]2(C)C(c3cccnc3)=CC[C@@H]12 | 1.04 | 0.918 | 0.91 | 0.915 | 0.899 | 1.01 | 0.995 | 0.937 | – | – | – | – | – | – | – | –
19 | O=C1NC(=NCc2cccs2)S/C1=C\c1ccc2ncccc2c1 | – | – | – | – | – | – | – | – | 0.909 | 0.855 | 0.878 | 0.842 | 1.02 | 0.921 | 0.844 | 0.909
20 | C[C@H](CN(C)C)Oc1nc(Nc2cc3cccc(Cl)c3cn2)cnc1C#N | 0.863 | 0.781 | 0.786 | 0.781 | 0.826 | 0.784 | 0.497 | 0.442 | – | – | – | – | – | – | – | –
21 | Nc1nc(=S)c2[nH]cnc2[nH]1 [6-thioguanine] | 0.927 | 0.836 | 0.914 | 0.819 | 0.78 | 0.792 | 0.828 | 0.777 | – | – | – | – | – | – | – | –
22 | Cc1nc(Nc2ncc(C(=O)Nc3c(C)cccc3Cl)s2)cc(N2CCN(CCO)CC2)n1 [dasatinib] | 1.18 | 2.2 | 1.86 | 1.39 | 1.23 | 1.42 | 1.72 | 1.65 | – | – | – | – | – | – | – | –
23 | Oc1nc(-c2ccc(C(F)(F)F)cc2)nc2c1CSCC2 | 1.15 | 0.906 | 0.867 | 0.822 | 1.35 | 1.11 | 1.15 | 0.958 | – | – | – | – | – | – | – | –
24 | CO[C@H]1C[C@@H]2CC[C@@H](C)[C@@](O)(O2)C(=O)C(=O)N2CCCC[C@H]2C(=O)O[C@H]([C@H](C)C[C@@H]2CC[C@@H](OCCO)[C@H](OC)C2)CC(=O)[C@H](C)/C=C(\C)[C@@H](O)[C@@H](OC)C(=O)[C@H](C)C[C@H](C)/C=C/C=C/C=C/1C [everolimus] | 0.697 | 0.655 | 0.712 | 0.806 | 0.702 | 0.697 | 0.824 | 0.967 | – | – | – | – | – | – | – | –
25 | Cc1ccc(NC(=O)c2ccc(CN3CCN(C)CC3)cc2)cc1Nc1nccc(-c2cccnc2)n1 [imatinibmesylate] | 0.696 | 0.74 | 0.733 | 0.692 | 0.55 | 0.617 | 1.5 | 1.1 | – | – | – | – | – | – | – | –

— the supplement of paper PMC10412459
